Results published in PubChem BioAssay AID504332 (National Center for Advancing Translational Sciences (NCATS), 2011).
In all, about 350,000 compounds went through this assay and about 31,000 (8.9%) were called active. Inconclusive results (about 15%) are left out. The sample as a whole holds a higher share of actives than the screen did. A number with no mark means an inactive call. Calls come from the whole dose curve; as a rule, active = well fitted inhibition curve with a large enough effect; inconclusive = small, poorly fitted or top-dose-only effect; inactive = no such curve, though single readings can be large or run the other way.

Target: Histone-lysine N-methyltransferase EHMT2 (Homo sapiens) (UniProt Q96KQ7)
Test: qHTS Assay for Inhibitors of Histone Lysine Methyltransferase G9a; note: nearly all actives have a fitted effect of over 75% in size
Conditions: G9a H3K9 monomethylation, AlphaScreen, 2 h; series mostly up to 59 µM; activity, negative = inhibition: at the top concentration
Source text: Methylated lysines, on the N-terminal tails of histone proteins serve as epigenetic markers to recruit factors that can then modify local chromatin structure to lead to functional consequences. G9a and other members of the SUV39 family of the SET domain-containing superfamily of histone lysine methyltransferases (HMT) have been identified to specifically methylate Lys9 of histone H3 (H3K9). G9a catalyzes the mono- and di-methylation of H3K9 in mammalian euchromatic regions, where the resulting H3K9me2 is indicative of transcriptional repression. […] The inhibition of G9a will result in transcriptional activation and work synergistically with DNA methyltransferase and histone deacetylase inhibitors, to kill cancer cells. This qHTS assay for identification of G9a inhibitors is a chemiluminescence based AlphaScreen (PerkinElmer). Methylation of biotinylated-histone peptide is measured through specific antibody-based detection, in conjunction with streptavidin-coated donor and anti-IgG antibody-coated acceptor beads. The method is particularly well suited for detection of inhibitors acting by the desired histone peptide competitive mechanism and is applicable to testing other HMTs. Although AlphaScreen has significant advantages with its utility in a variety of epigenetic target assays, the primary screening data provided in this deposition should be used with caution due to the prevalence of screening artifacts. An AlphaScreen counterscreen is highly recommended to be run against any putative actives to eliminate non specific artifacts. Alternatively, one can use other AlphaScreen assays in PubChem to filter out promiscuous hits. Quinn et al. A chemiluminescence-based method for identification of histone lysine methyltransferase inhibitors. Mol Biosyst 6(5): 782-8. 2010. PMID: 20567762 [2] Baell,Holloway. New substructure filters for removal of pan assay interference compounds (PAINS) from screening libraries and for their exclusion in bioassays. J Med Chem. 53(7):2719-40. 2010. PMID: 20131845 NIH Molecular Libraries Probe Production Network [MLPCN] NIH Chemical Genomics Center [NCGC] Structural Genomics Consortium (SGC) NIH Grant: 5U54 MH084681-02
To each well of a 1,536w plate, 2ul of HMT enzyme (final 20nM) were added, using a nanoliter dispenser. The G9a- and GLP-inhibitor BIX-01294 (CID: 25150857) are used as an intraplate control, with a 16-point titration in duplicate. A Kalypsys pin-tool transferred 23nl of library compound solution in DMSO to each well. Following a 15 min incubation of enzyme with compounds at room temperature, 1ul mixture of b-H3K9 peptide substrate (final 500nM) and SAM cofactor (final 20uM) were added. Reactions were allowed to proceed at room temperature for 2 hours. Methylated b-H3K9 peptide product was detected with 0.5 ug/mL rabbit polyclonal anti-monomethyl histone H3K9 antibody (Abcam Inc., Cambridge, MA) and 20 ug/mL each streptavidin-coated donor and anti-rabbit IgG acceptor AlphaScreen beads. Antibody and beads were added in a 1ul dispense, for a final volume of 4ul, and plates were incubated, protected from the light, for 10 min at room temperature. Microplates were then read on an EnVision multilabel plate reader using the 1,536 plate HTS AlphaScreen aperture (excitation time 80 ms, measurement time 240 ms).
% is set by controls: 0 for no effect and ±100 for the full control effect; potency is the fitted concentration of half-maximal effect.

Histone-lysine N-methyltransferase EHMT2 (Homo sapiens), sequence (Q96KQ7 913-1193 limits assumed): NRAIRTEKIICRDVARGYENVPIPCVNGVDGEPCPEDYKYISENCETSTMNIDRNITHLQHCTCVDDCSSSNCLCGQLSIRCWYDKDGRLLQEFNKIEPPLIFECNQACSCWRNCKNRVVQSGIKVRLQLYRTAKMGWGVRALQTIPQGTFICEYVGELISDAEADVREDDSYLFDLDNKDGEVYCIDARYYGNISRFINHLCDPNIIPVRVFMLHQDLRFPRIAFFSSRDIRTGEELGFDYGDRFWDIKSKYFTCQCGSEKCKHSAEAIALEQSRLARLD

First: CCn1cc(C(=O)N(C)Cc2ccccc2)c(=O)c2cc(S(=O)(=O)N3CCCCCC3)ccc21
Second: COc1ccc(S(=O)(=O)N2CCC(C(=O)N3CCc4ccccc4C3)CC2)cc1OC
The “activity, negative = inhibition” value of the first is higher: 10.3% for the first, -13.7% for the second.

First: Cc1ccc(S(=O)(=O)N2CCc3cc(C(=O)Nc4ccc(Cl)cc4C)ccc32)cc1
Second: COc1ccc(/C=C/C(=O)c2ccc(NS(=O)(=O)c3ccc(C)cc3)cc2)cc1O
The “activity, negative = inhibition” value of the first is higher: 3.64% for the first, -14.7% for the second.

Going from `Cc1nn2c(=O)cc(COC(=O)CNC(=O)c3ccc(F)cc3)nc2s1` to `COc1ccc(-c2nc3scc(CCNS(=O)(=O)c4cc(F)ccc4OC)n3n2)cc1OC`, the “activity, negative = inhibition” value rises from 1.25% to 7.7%.

Going from `Cc1ccc(-c2nc(C)sc2CC(=O)O)cc1` to `O=C(O)CC1S/C(=N\N=C/c2ccccc2O)N(c2ccc(O)cc2)C1=O` (centres undefined), the “activity, negative = inhibition” value rises from -39.5% to 31.1%.

Compared with `COc1ccc(C(=O)c2oc3ccccc3c2NC(=O)COc2cccc(C)c2)cc1`, `COc1ccc(-n2c(=O)c3c(c4cc(OC)ccc4n3C)n(Cc3cccc(C)c3)c2=O)cc1` is higher in “activity, negative = inhibition” value: -4.56% for the first, 2.9% for the second.

First: CCc1nn(CC(=O)N2CCN(c3cccc(C(F)(F)F)c3)CC2)c(=O)c2cc3occc3n12
Second: Cc1cccc(-c2nnc(SCC(=O)N3CCCc4ccccc43)o2)c1
The “activity, negative = inhibition” value of the first is lower: 2.68% for the first, 15.9% for the second.

Compared with `COCCN(Cc1ccco1)C(=O)Cn1ncc2c([nH]c3ccccc32)c1=O`, `O=C(CSc1nnc(-c2ccco2)n1-c1ccccc1)NCCc1ccccc1` is higher in “activity, negative = inhibition” value: -4.69% for the first, 21.7% for the second.

Compared with `COc1ccc(CCNC(=O)C(=O)NCC(c2ccco2)S(=O)(=O)c2cccs2)cc1OC` (centres undefined), `Cc1cccc(-c2nc(SCc3ccc(Br)cc3)n3[nH]c(=O)cc3n2)c1` is higher in “activity, negative = inhibition” value: -0.762% for the first, 46.9% for the second.

Compared with `Cc1nn(-c2ccccn2)c2c1C(c1ccncc1)C1=C(CC(C)(C)CC1=O)N2` (centres undefined), `CCc1cnc2c(c1SCC(=O)c1ccccc1)c(=O)n(C)c(=O)n2C` is higher in “activity, negative = inhibition” value: -38.3% for the first, -0.675% for the second.

Going from `Cc1ccc(Cl)cc1-c1ccc(/C=N/n2cnnc2)o1` to `Clc1cc(-c2ccc(/C=N/n3cnnc3)o2)ccc1Br`, the “activity, negative = inhibition” value falls from 14.3% to -7.95%.

Going from `CCC(C)Nc1oc(-c2ccc(COc3ccc(Cl)cc3)o2)nc1C#N` (centres undefined) to `COc1ccc(OCc2ccc(-c3nc(C#N)c(N4CCN(c5ccccc5)CC4)o3)o2)cc1`, the “activity, negative = inhibition” value rises from -37.3% to -29%.

With `COC(=O)c1ccc(COc2ccc(/C=C/C(=O)c3ccc(OC)c(CSCC(=O)O)c3)cc2OC)cc1` the Potency was 39.8 µM (active).
`Cc1nc(SCc2ccc(F)cc2)c([N+](=O)[O-])[nH]1` was tested, and the Potency was 25.1 µM (active).
`C/C(=N/Nc1nc(-c2ccccc2)c(CC(=O)O)s1)c1ccccc1` was tested, and the Potency was 1.78 µM (active).
With `COc1ccc(C(=O)NC(=O)CSc2nnc(-c3ccco3)n2-c2ccccc2)cc1` the Potency was 89.1 µM (active).
For `CCCC[C@H]1C(=O)N(c2ccccc2)N(c2ccc(O)cc2)C1=O`, the Potency was 7.94 µM (active).
For `COc1cc(/C=C/C2=CC(C)(C)NC(=S)N2)cc(OC)c1OC`, the Potency was 39.8 µM (active).
`Cc1cc(C)c(C2C3=C(Nc4c2c(C)nn4-c2ccccn2)c2ccccc2C3=O)c(C)c1` (centres undefined) was tested, and the Potency was 11.2 µM (active).
`Cc1cc(-c2ccc(/C=N/n3cnnc3)o2)c([N+](=O)[O-])cc1C` was tested, and the Potency was 50.1 µM (active).
With `CN1CCN(c2oc(-c3ccc(COc4ccc(Cl)cc4)o3)nc2C#N)CC1` the Potency was 11.2 µM (active).
In the case of `COc1ccc(S(=O)(=O)N2CCN(CC(=O)N3c4ccccc4CC3C)CC2)cc1OC` (centres undefined), the Potency is reported as 56.2 µM (active).

First: COc1ccc(/C=C/C(=O)N2CCCC2)cc1OC
Second: CCC(=O)c1ccc(OC(=O)/C=C/c2cc(OC)c(OC)c(OC)c2)cc1
The “activity, negative = inhibition” value of the first is higher: 47.4% [at 102 µM] for the first, 10.6% [at 102 µM] for the second.

Compared with `Cc1cc([N+](=O)[O-])nn1Cc1ccc(F)cc1`, `C=CCOc1ccc(/C=C/C(=O)OCC(=O)NC(C)c2ccc(F)cc2)cc1` (centres undefined) is lower in “activity, negative = inhibition” value: 8.26% [at 102 µM] for the first, -17.7% [at 102 µM] for the second.

Going from `CC(C)(C)c1ccc(SCCc2ccncc2)cc1` to `CCCCc1ccc(NC(=O)CN2C(=O)NC(Cc3ccccc3)C2=O)cc1` (centres undefined), the “activity, negative = inhibition” value falls from 60.8% [at 102 µM] to 4% [at 102 µM].

Compared with `CCOC(=O)C(=O)Nc1nc(-c2ccccc2)c(CC)s1`, `Cc1nnc(SCC(=O)Nc2cccc(N)c2)n1-c1ccccc1` is higher in “activity, negative = inhibition” value: 8.29% [at 102 µM] for the first, 10.8% [at 102 µM] for the second.

First: O=C(Nc1cccc(F)c1)NC1CCCCCCC1
Second: COc1ccc(C)cc1NC(=O)CN(C)S(=O)(=O)c1ccc2c(c1)n(C)c(=O)c(=O)n2C
The “activity, negative = inhibition” value of the first is higher: 76% [at 102 µM] for the first, 42.7% [at 102 µM] for the second.

In the case of `COc1ccc2[nH]c(C(=O)N/N=C/c3cc(OC)c(OC)c(OC)c3)cc2c1`, the “activity, negative = inhibition” value is reported as 10.8% [at 102 µM].

First: Cc1nc(N)nc(SCc2ccc([N+](=O)[O-])cc2)c1N
Second: COc1ccc(-n2c(SCC(=O)NCc3cccs3)nnc2-c2ccoc2C)cc1
The activity, negative = inhibition of the first is higher: -1.52% [at 12.7 µM] for the first, -7.6% [at 12.7 µM] for the second.

First: O=C(c1cn(-c2ccccc2)nc1-c1cccnc1)N1CCN(S(=O)(=O)c2ccccc2F)CC1
Second: O=C(Nc1ncccc1O)c1ccc(S(=O)(=O)N2CCCC2)cc1
The activity, negative = inhibition of the first is lower: -2.44% [at 12.7 µM] for the first, 6.98% [at 12.7 µM] for the second.

Going from `CCN(CC)CCn1c2c(c(SCC(=O)Nc3nc4ccccc4s3)nc1=O)CCCC2` to `O=[N+]([O-])c1cccc(/C=N/Nc2ncc(Br)cn2)c1`, the activity, negative = inhibition rises from 5.88% [at 0.501 µM] to 18% [at 0.501 µM].
